Bioassay records: PubChem, Broad Institute
T cruzi growth-1 – T. cruzi intracellular proliferation inhibitors, primary screen, cell-based, beta-gal Tulahuen parasites, NIH3T3 host, luminescence; actives 5.9% (n = 77,000); AID 624255, 2012; T. cruzi beta-gal in NIH3T3, GalScreen luminescence, 90 h; inhibition, % at 8.34 µM;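 active means mean inhibition above about 93%, with at least 55% of replicates each passing it, limit read from the data, passing the limit was not always enough; inconclusive means only one of those two conditions holds; inactive means neither condition holds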
C diff HTS – C. difficile growth inhibitors, primary screen, HTS; growth activity, negative = inhibition, % at 16 µg/mL (by protocol); actives 0.25% (n = 86,000); Clostridium difficile clinical isolate growth, OD600, 24 h; active compounds read low;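 active means mean growth activity at or below -80% and every replicate also at or below -80%; inconclusive means mean at or below -80% but some replicate above -80%; inactive means mean growth activity above -80%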
Pf Dd2 growth – P. falciparum Dd2 growth inhibitors, primary screen, SYBR Green fluorescence, single dose replicates | 72 h; active compounds read low | activity change, % at 10 µM | actives 2.3% (n = 94,000); in the data active means activity change below about -80%; inconclusive means no clear call, values can overlap the other calls
T cruzi growth-2 – T. cruzi intracellular proliferation inhibitors, confirmation, cell-based, NIH3T3 host, beta-gal parasite, luminescence, cherry-pick | T. cruzi beta-gal in NIH3T3, GalScreen luminescence, 90 h | inhibition, % at 8.35 µM | shares compounds with T cruzi growth-1 | actives 72% (n = 5,600);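 active means mean replicate inhibition above about 95% and at least 55% of replicates individually reaching it, limit read from the data; inconclusive means only one of the two criteria is met; inactive means neither criterion is met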
T cruzi growth-3 – inhibitors of intracellular T. cruzi replication, confirmation, NIH3T3 host cells, beta-gal parasites, cherry-pick, set 2; shares compounds with T cruzi growth-1; inhibition, % at 2.09 µM; actives 21% (n = 5,600); T. cruzi beta-gal in NIH3T3, GalScreen luminescence, 90 h;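 active means mean inhibition above about 95%, with at least 55% of replicates also reaching it, limit read from the data; inconclusive means meets just one of the two conditions; inactive means meets neither condition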
NIH3T3 tox – cytotoxicity in mouse NIH/3T3 fibroblasts, confirmation, cytotoxicity control for T. cruzi proliferation inhibitor project, cell-based, cherry-pick, single point; AID 651742, 2012; cytotoxicity (signal decrease), % at 8.35 µM; NIH/3T3 viability, CellTiter-Glo ATP luminescence, 90 h; actives 14% (n = 5,600); shares compounds with T cruzi growth-1;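 active means mean signal decrease across replicates above about 35% based on untreated-well scatter, with enough replicates individually passing, limit read from the data; inconclusive means no rule stated though some were filed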
NIH3T3 tox 2 – NIH/3T3 fibroblast cytotoxicity, confirmation, cytotoxicity control, cell-based, cherry-pick, single point, set 2 | shares compounds with T cruzi growth-1 | NIH/3T3 viability, CellTiter-Glo ATP luminescence, 90 h | inhibition, % at 24.9 µM | actives 56% (n = 5,600) | AID 651744, 2012;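 active means mean loss of cell viability signal at or above a set limit, and enough replicates individually reaching it; inconclusive means meets only the mean limit or only the replicate share; inactive means meets neither condition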
Each line names hits and unclear results; the compound was inactive in the other large screens (follow-up assays come after a bar, where shown). Only some compounds are listed: those with a hit (about 6.8% of all), similar ones and a draw of the others.

C[C@H](CO)N1C[C@H](C)[C@H](CN(C)Cc2ccncc2)Oc2ncc(-c3cccc(F)c3)cc2C1=O	none
OC[C@H]1[C@H](c2ccc(/C=C/c3ccccc3)cc2)[C@@H]2CN(Cc3ccncc3)CCCCN12	T cruzi growth-1 inconclusive | T cruzi growth-2 110 | T cruzi growth-3 inactive | NIH3T3 tox inconclusive | NIH3T3 tox 2 104
COc1cccc(C#Cc2ccc3c(c2)[C@@H]2[C@@H](CCN2S(=O)(=O)c2ccccc2)[C@H](CO)N3)c1	none (no result: T cruzi growth-1)
C[C@@H]1CCCCO[C@@H](CN(C)CC2CC2)[C@H](C)CN([C@@H](C)CO)C(=O)c2cc(NS(=O)(=O)c3ccccc3)ccc2O1	none
C[C@H](CO)N1C[C@H](C)[C@H](CN(C)CC2CCOCC2)Oc2ncc(C#Cc3cccc(F)c3)cc2C1=O	none
Cc1cccc(-c2ccc([C@@H]3[C@@H](CO)N4CCCCN(S(=O)(=O)c5cn(C)cn5)C[C@@H]34)cc2)c1	T cruzi growth-1 inconclusive | T cruzi growth-2 inactive | T cruzi growth-3 inactive | NIH3T3 tox inactive | NIH3T3 tox 2 82
Cc1ccc(S(=O)(=O)Nc2ccc3c(c2)C(=O)N([C@@H](C)CO)C[C@@H](C)[C@H](CN(C)S(=O)(=O)c2c(C)noc2C)OCCCC[C@@H](C)O3)cc1	none
CO[C@H]1CN(C)C(=O)c2cc(NS(=O)(=O)c3cn(C)cn3)ccc2OC[C@H](C)N(Cc2cccc(F)c2)C[C@H]1C	none (no result: T cruzi growth-1, C diff HTS)
CO[C@@H]1CN(C)C(=O)c2cc(NC(=O)C3CCOCC3)ccc2OC[C@@H](C)N(CC2CC2)C[C@@H]1C	T cruzi growth-1 98.9 (no result: C diff HTS) | T cruzi growth-2 inactive | T cruzi growth-3 inactive | NIH3T3 tox inactive | NIH3T3 tox 2 inactive
C[C@H]1CCCCO[C@H](CN(C)Cc2ccc3c(c2)OCO3)[C@@H](C)CN([C@@H](C)CO)C(=O)c2cc(NC(=O)Nc3ccc(C(F)(F)F)cc3)ccc2O1	T cruzi growth-1 inconclusive | T cruzi growth-2 inactive | T cruzi growth-3 106 | NIH3T3 tox 91 | NIH3T3 tox 2 103
CCN(C[C@H]1[C@H](c2ccccc2)[C@@H](CO)N1C(C)=O)C(=O)c1cccc(F)c1	T cruzi growth-1 103.2 | T cruzi growth-2 inactive | T cruzi growth-3 inactive | NIH3T3 tox inactive | NIH3T3 tox 2 inactive
O=C(c1cccc(F)c1)N1CCCCN2[C@@H](CO)[C@@H](c3ccc(-c4ccncc4)cc3)[C@@H]2C1	none
CCC(=O)Nc1ccc2c(c1)OC[C@@H](C)N(C(=O)CC1CC1)C[C@H](C)[C@H](OC)CN(C)C2=O	none (no result: T cruzi growth-1)
O=C([C@H]1[C@H](CO)[C@H]2Cn3c(cccc3=O)[C@@H]1N2Cc1cccc(Cl)c1)N1CCOCC1	T cruzi growth-1 100 (no result: Pf Dd2 growth) | T cruzi growth-2 inactive | T cruzi growth-3 inactive | NIH3T3 tox inactive | NIH3T3 tox 2 inactive
CC(=O)N1CC[C@H]2[C@H](CO)Nc3ccc(-c4ccc(F)cc4)cc3[C@H]21	none
Cc1noc(C)c1S(=O)(=O)N(C)C[C@H]1OCCCC[C@@H](C)Oc2ccc(NS(=O)(=O)c3ccc(F)cc3)cc2C(=O)N([C@H](C)CO)C[C@@H]1C	none
C[C@H]1CN([C@@H](C)CO)C(=O)c2cccc(NC(=O)CCCCCC(=O)Nc3ccccc3N)c2O[C@H]1CN(C)C(=O)Nc1ccc(F)cc1	none (no result: T cruzi growth-1)
CNC[C@H]1Oc2cc(C#CC3CCCC3)ccc2S(=O)(=O)N([C@H](C)CO)C[C@H]1C	none
CCC(=O)N1[C@H](CN(CC)C(=O)c2cccc(F)c2)[C@H](c2ccccc2)[C@@H]1CO	none
